The source of these data is PubChem BioAssay (NCATS).

The target in assay [1] is Luciferin 4-monooxygenase (Photinus pyralis) (UniProt P08659). Description: Biochemical firefly luciferase enzyme assay for NPC (AID 624030).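 Further: purified P. pyralis luciferase at 10 nM with luciferin and ATP substrate; 0% = DMSO and -100% = full luciferase inhibition by PTC124 control; nearly all actives have a fitted effect of over 70% in size.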 In outline:
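Direct inhibition of firefly luciferase enzyme (10 nM final, 50 mM Tris Acetate) assessed by luminescence within 5 minutes. Percent activity scaled between DMSO and PTC124 positive control, with concentration-effect curves classified by fit quality and response.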

The nature of assay [2]: S16 Schwann cell viability assay (CellTiter-Glo assay) (AID 624031). Further: nearly all actives have a fitted effect of over 70% in size. Further: potency means the concentration at half of the fitted maximal effect. A digest of the protocol: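 Cells were seeded at 500-750 per well in phenol red-free DMEM with 10% FBS and left overnight. Compounds or DMSO were pinned in, incubation ran 24 h at 37 °C/5% CO2, then CellTiter-Glo reagent was added and luminescence measured.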
Background: ATP-based viability assays read luminescence as a measure of living cells.

Assay [3] can be described thus: S16 Schwann cell PMP22 intronic element firefly luciferase assay (AID 624032). Further: nearly all actives have a fitted effect of over 30% in size. Further: potency means the concentration at half of the fitted maximal effect. A digest of the protocol: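 Luciferase reporter of PMP22 intronic-element expression in stably transfected S16 rat Schwann cells, read by ONE-Glo luminescence after 24 h compound exposure at 37 C. Activity scaled between DMSO (0%) and positive-control PTC124; concentration-effect curves quality-classified.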

Assay [4] can be described thus: S16 Schwann cell PMP22 intronic element beta-lactamase assay (AID 624044; calls by dose curve; further: nearly all actives have a fitted effect of over 15% in size; further: potency means the concentration at half of the fitted maximal effect). In outline: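 Rat S16 Schwann cells with beta-Lac driven by a PMP22 intronic element, compound-treated 24 h at 37 °C. LiveBLAzer FRET B/G read: 460 nm normalized to potassium clavulanate vs DMSO; 535 nm FRET as viability; concentration-effect curves classified.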
Assay [5] can be described thus: Cytotoxicity counterscreen for NFkB agonists and antagonists (AID 624476; further: on the % scale 0 is the no-effect control and ±100 the full control effect). (Counterscreens check selectivity or assay interference.)
Assay [6] can be described thus: qHTS Assay for Identification of Small Molecule Agonists for NFkB Signaling Pathway. (AID 624478).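 Further: compounds tested together with TNF alpha at its EC50 of 10 pM; 0% is about no effect.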 In outline:
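ME-180 cervical carcinoma, stable NFkB-RE beta-lactamase reporter; 1000 cells/well, overnight attachment; cpd + TNF alpha 10 pM final, 5 h 37 C; LiveBLAzer 2 h RT; FRET 460/530 nm, ex 405 nm.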
For orientation: Quantitative high-throughput screening tests each substance at several concentrations.

The nature of assay [7]: qHTS Assay for Identification of Small Molecule Antagonists for NFkB Signaling Pathway. (AID 624479; calls by dose curve;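 further: pathway stimulated with TNF alpha; on the % scale 0 is the no-effect control and ±100 the full control effect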).
Assay [8] can be described thus: Cell Proliferation Assay against the TMD8 Cell Line (AID 651645).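 Further: cells exposed to compound for 48 h before reading.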 The following applies: TMD8 DLBCL cell line proliferation/viability; at 46.1 µM (top of the series) unless noted. In outline: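 TMD8 ABC DLBCL cells, 500 per well in phenol red-free RPMI with 5% FBS, were treated with compound by pin transfer and incubated 48 hours at 37C, 5% CO2. Viability was read by CellTiter-Glo luminescence, normalised to DMSO (100%) and 9.2 uM bortezomib (0%).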

A short description of assay [9]: Cell Proliferation Assay against the HBL1 Cell Line (AID 651646).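 Further: cells exposed to compound for 48 h before reading.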 The following applies: HBL1 DLBCL cells; at 46.1 µM (top of the series) unless noted. A digest of the protocol: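 Luminescent ATP read-out (CellTiter-Glo) after 48 h compound exposure of HBL1 cells at 37 °C; percent activity was scaled between DMSO as 100% and 9.2 uM bortezomib (final) as 0%.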
Assay [10] can be described thus: Cell Proliferation Assay against the TMD8 Cell Line (Caspase readout at 16 hrs) (AID 651712). A digest of the protocol:
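Apoptotic response of TMD8 cells was judged from caspase 3/7 activation following a 16 hour compound incubation at 37 °C. Luminescent signal was converted to percent activity, with DMSO set as 0% and 9.2 uM final bortezomib as 100%.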

A short description of assay [11]: Cell Proliferation Assay against the TMD8 Cell Line (Caspase readout at 8 hrs) (AID 651713). Further: potency means the concentration at half of the fitted maximal effect. A digest of the protocol:
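Seed log-phase TMD8 cells, add compound by pin tool, incubate 8 h at 37C under 5% CO2, equilibrate to room temperature, add Caspase-Glo, wait 15 min, read luminescence; percent activity uses DMSO and 9.2 uM bortezomib controls.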

Structures are written as SMILES. Records with an inconclusive call do not appear. The source made the active and inactive calls. Unless noted, the call rests on the fitted dose curve; in most records, active means well fitted curve in the direction sought with a large enough effect; inconclusive means small, poorly fitted or top-dose-only effect, or another doubt; inactive means no such curve, though single readings can be large; an effect the other way counts as inactive or inconclusive. Peptide text beside a SMILES is read from it.

Chain of Luciferin 4-monooxygenase (Photinus pyralis) (P08659 whole entry, looked up): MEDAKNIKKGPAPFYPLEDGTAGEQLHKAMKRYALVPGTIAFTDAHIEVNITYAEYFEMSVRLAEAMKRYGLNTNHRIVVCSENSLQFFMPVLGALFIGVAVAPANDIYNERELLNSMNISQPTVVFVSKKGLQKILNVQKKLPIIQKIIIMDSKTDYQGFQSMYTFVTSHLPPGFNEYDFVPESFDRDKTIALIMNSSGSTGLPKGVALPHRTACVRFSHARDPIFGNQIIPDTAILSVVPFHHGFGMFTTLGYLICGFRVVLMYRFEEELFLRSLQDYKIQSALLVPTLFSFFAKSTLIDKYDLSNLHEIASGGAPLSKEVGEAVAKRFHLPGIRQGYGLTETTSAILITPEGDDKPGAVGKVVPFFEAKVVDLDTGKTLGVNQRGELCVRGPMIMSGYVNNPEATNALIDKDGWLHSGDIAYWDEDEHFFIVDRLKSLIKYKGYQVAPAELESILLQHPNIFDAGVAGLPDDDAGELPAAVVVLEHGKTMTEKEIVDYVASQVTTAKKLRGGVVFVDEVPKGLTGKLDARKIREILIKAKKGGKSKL

Regarding `CCCCC(C)(O)C/C=C/[C@H]1[C@H](O)CC(=O)[C@@H]1CCCCCCC(=O)OC` (stereo not given in full), the Potency entry in assay [1], in assay [2] and in assay [4] was “inactive” each time. Also, in assay [3], the Potency is 0.181 µM (active).
`CC1(C)S[C@@H]2[C@H](NC(=O)[C@@H](NC(=O)N3CCNC3=O)c3ccccc3)C(=O)N2[C@H]1C(=O)O`: the Potency result in assay [1], in [2], in [3] and in assay [4] was “inactive” in each case.
With `CCCCCCCCCCCCCCCCCCOP(=O)([O-])OC1CC[N+](C)(C)CC1`, the Potency entry in [1], in assay [5], in assay [7], in [10] and in assay [11] was “inactive” each time. Besides, the compound was classed as inactive in assay [6]. For the same compound, the viability (% of control) in [8] worked out at 102% [at 29.8 µM]. Further, the viability, percent of control in assay [9] worked out at 93.3% [at 29.8 µM].
`CC(=O)N[C@@H](CC(=O)O)C(=O)N[C@@H](CCC(=O)O)C(=O)O` (Ac-Asp-Glu-OH): the Potency result in assay [1], in assay [2], in [3] and in [4] was “inactive” each time.
For `CCCCCCCCCCCCCC[n+]1ccc(C)cc1`, the Potency entry in assay [1] was “inactive”. In addition, the Potency in [3] is 2.56 µM (active); in assay [4] it was 19.9 µM (active).
With `CC[C@@]1(O)C(=O)OCc2c1cc1n(c2=O)Cc2cc3c([N+](=O)[O-])cccc3nc2-1`, in assay [1], the Potency result is “inactive”. Besides, the Potency is 0.203 µM (active) in [3] and 1.41 µM (active) in [4].
As to `COC(C(=O)C(O)C(C)O)C1Cc2cc3cc(OC4CC(OC5CC(O)C(O)C(C)O5)C(O)C(C)O4)c(C)c(O)c3c(O)c2C(=O)C1OC1CC(OC2CC(OC3CC(C)(O)C(O)C(C)O3)C(O)C(C)O2)C(O)C(C)O1` (stereo not given), the Potency entry in assay [2] and in assay [3] was “inactive” throughout. For the same compound, the Potency in assay [4] is 22.4 µM (active).
Consider `CC(=O)Oc1cc(C)c(OC(C)=O)c2ccccc12`, for which the Potency result in [1] and in assay [4] was “inactive” each time. In addition, the Potency in assay [3] was 28.7 µM (active).
As for `COCC(=O)Nc1cc(Sc2ccccc2)ccc1N=C(NC(=O)OC)NC(=O)OC`, the Potency entry in [1], in assay [3] and in assay [4] was “inactive” each time.
On to `CCC1(O)CC2CN(CCc3c([nH]c4ccccc34)[C@@](C(=O)OC)(c3cc4c(cc3OC)N(C=O)[C@H]3[C@](O)(C(=O)OC)[C@H](OC(C)=O)[C@]5(CC)C=CCN6CC[C@]43[C@@H]65)C2)C1` (stereo not given in full), for which the Potency entry in assay [5] and in [7] was “inactive” in each case. For the same compound, the call in [6] was inactive. Besides, the viability (% of control) in assay [8] was -0.162%. The viability, percent of control in assay [9] worked out at 22.9%. Further, the Potency in [11] was 1.32 µM (active).
Regarding `C#C[C@]1(O)CC[C@H]2[C@@H]3CCC4=CCCC[C@@H]4[C@H]3C(=C)C[C@@]21CC`, the Potency entry in assay [1], in [3] and in assay [4] was “inactive” in each case.
On to `CCC1(Cc2ccc(N)cc2)CCC(=O)NC1=O` (stereo not given), for which the Potency result in assay [5], in [7], in assay [10] and in assay [11] was “inactive” throughout. Besides, the viability (% of control) in assay [8] is 97.8% [at 92.2 µM]. The viability, percent of control in [9] came to 97.3% [at 92.2 µM].
For the compound `CN1C(=O)CN2CCc3ccccc3C2c2cc(Cl)ccc21` (stereo not given), the Potency entry in assay [1], in [2], in [3] and in [4] was “inactive” in each case.
As for `Clc1cc(Cl)c(OCC#CI)cc1Cl`, the Potency in [2] was 25.6 µM (active); in assay [3], 28.7 µM (active).
On to `Oc1cc(O)c2c(c1)OC(c1ccc(O)c(O)c1)C(O)C2` (stereo not given), for which the Potency entry in [1], in assay [2], in assay [3] and in assay [4] was “inactive” each time.
